Laboratory results as given in PubChem BioAssay (Tox21).
Unmarked numbers belong to inactive results. Inconclusive results are not listed. A call without a number means that no potency is given here. Active and inactive are the calls of the source. Unless noted, the call rests on the fitted dose curve.

Key:
[1] = Nuclear factor erythroid 2-related factor 2/antioxidant responsive element (Nrf2/ARE) small molecule agonists: qHTS cell viability counter screen in human keratinocytes (AID 1919968; active means well fitted curve in the direction sought with a large enough effect in the repeat runs; an effect the other way counts as inactive or inconclusive; further: nearly all actives have a fitted effect of over 55% in size; further: potency means the concentration at half of the fitted maximal effect)
Outline: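 After a 5 h attachment period, ARE-reporter keratinocytes were dosed with compounds in DMSO and then cultured 23 h at 37 C. Cell viability came from CellTiter-Fluor signal read after a further 1 h.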

[2] = Nuclear factor erythroid 2-related factor 2/antioxidant responsive element (Nrf2/ARE) small molecule agonists: luciferase reporter gene qHTS assay in human keratinocytes (AID 1919969); further: nearly all actives have a fitted effect of over 35% in size; further: potency means the concentration at half of the fitted maximal effect
[3] = target: Gonadotropin-releasing hormone receptor (Homo sapiens) (UniProt P30968); experiment: Human gonadotropin-releasing hormone receptor (GnRHR) small molecule agonists, calcium flux assay in GnRHR-HEK293 cells (AID 1920063); further: nearly all actives have a fitted effect of over 35% in size
Sequence of Gonadotropin-releasing hormone receptor (Homo sapiens) (P30968 whole entry, looked up): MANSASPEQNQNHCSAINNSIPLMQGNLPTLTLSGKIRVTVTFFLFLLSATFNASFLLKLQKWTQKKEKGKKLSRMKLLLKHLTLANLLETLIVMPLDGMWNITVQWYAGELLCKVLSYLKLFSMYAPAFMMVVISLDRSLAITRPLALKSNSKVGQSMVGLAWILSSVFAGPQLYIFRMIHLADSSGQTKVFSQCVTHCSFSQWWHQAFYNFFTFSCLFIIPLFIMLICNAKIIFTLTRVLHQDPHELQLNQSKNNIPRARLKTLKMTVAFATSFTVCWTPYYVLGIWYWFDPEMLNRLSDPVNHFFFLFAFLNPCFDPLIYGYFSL
Outline: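 We seeded human GnRHR-expressing HEK293 cells for 18 hours, loaded them with calcium dye for an hour at 37 C, added test compounds, and recorded fluorescence intensity kinetically for three minutes.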

[4] = target: KiSS-1 receptor (Homo sapiens) (UniProt Q969F8); experiment: Human kisspeptin (KISS1R) small molecule agonists, calcium flux assay in KISS1R-HEK293 cells (AID 1920064; active means well fitted curve in the direction sought with a large enough effect in the repeat runs; an effect the other way counts as inactive or inconclusive)
Sequence of KiSS-1 receptor (Homo sapiens) (Q969F8 whole entry, looked up): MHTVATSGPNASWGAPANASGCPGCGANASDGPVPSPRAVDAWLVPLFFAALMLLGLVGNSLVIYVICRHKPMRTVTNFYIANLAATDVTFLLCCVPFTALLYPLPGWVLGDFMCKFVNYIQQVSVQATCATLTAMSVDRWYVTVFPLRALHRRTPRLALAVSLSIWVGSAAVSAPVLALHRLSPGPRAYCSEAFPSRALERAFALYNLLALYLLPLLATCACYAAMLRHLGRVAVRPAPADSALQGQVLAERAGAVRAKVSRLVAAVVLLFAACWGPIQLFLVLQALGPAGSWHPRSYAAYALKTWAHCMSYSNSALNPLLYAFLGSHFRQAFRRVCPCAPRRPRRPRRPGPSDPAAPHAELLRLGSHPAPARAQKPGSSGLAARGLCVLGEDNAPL
Outline: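 Kinetic calcium assay, 1 s sampling over 3 min at Ex/Em 480/540, in HEK293 cells engineered with human KISS1R; compounds delivered in DMSO after 1 h dye loading.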

[5] = G protein-coupled receptor (GPCR) small molecule agonists, calcium flux assay: HEK293 wild type cell line counter screen (AID 1920065)
Outline: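 Calcium-sensitive dye, loaded 1 h at 37 C into cells cultured 18 h, reports compound-evoked calcium release as fluorescence (Ex/Em 480/540), measured over 3 min. Agonist mode; 15-point titrations, triplicate.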

[6] = p53 small molecule agonists, cell-based qHTS assay with human liver microsomes (AID 1963577);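 further: p53 response element beta-lactamase reporter cells with liver microsomes plus NADPH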
Outline: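 HLM-supplemented p53RE-bla reporter assay: 16 h compound exposure at 37 C, microsomes and NADPH each 0.5 mg/mL final, read by fluorescence intensity.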

[7] = p53 small molecule agonists, cell-based qHTS assay with rat liver microsomes (AID 1963578)
Outline: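 Quantitative HTS of the Tox21 10K library: p53RE-bla cells, rat liver microsomes plus NADPH at 0.5 mg/mL final each, 16 h at 37 C, beta-lactamase fluorescence detection.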

[8] = p53 small molecule agonists, cell-based qHTS assay with human liver microsomes: qHTS cell viability counter screen (AID 1963579); further: nearly all actives have a fitted effect of over 45% in size; further: potency means the concentration at half of the fitted maximal effect
Outline: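 Viability of p53RE-bla cells is measured as CellTiter-Glo luminescence following a 16 h, 37 C incubation with compound, liver microsomes from human donors and NADPH.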

[9] = p53 small molecule agonists, cell-based qHTS assay with rat liver microsomes: qHTS cell viability counter screen (AID 1963580); further: nearly all actives have a fitted effect of over 45% in size; further: potency means the concentration at half of the fitted maximal effect
Outline: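 p53RE-bla HCT-116 cells were exposed 16 h at 37 C to compounds with rat liver microsomes (0.5 mg/mL) and NADPH (0.5 mg/mL). Viability was measured in the same wells as ATP content by CellTiter-Glo luminescence.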

[10] = p53 small molecule agonists, cell-based qHTS assay (AID 1963582; active means well fitted activation curve with a large enough effect in the signal ratio in the repeat runs, not every such curve was filed as active; the % refers to the signal ratio)
Outline: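 In this cell-based concentration-response screen, a p53 response element drives beta-lactamase; cells received DMSO-borne compounds after 5 h culture and were incubated a further 16 h before FRET substrate development.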

[11] = cAMP Responsive Elements (CRE) small molecule agonists, cell-based qHTS assay (AID 1963590)
Outline: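 A CRE-responsive beta-lactamase reporter in HEK 293T cells was used. Treatment ran 3 h at 37 C; detection used LiveBLAzer B/G FRET substrate for 2 h at room temperature.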

[12] = target: Beta-2 adrenergic receptor (Homo sapiens) (UniProt P07550); experiment: Adrenergic beta2 receptor (ADRB2) small molecule antagonists, cell-based qHTS assay (AID 1963592); further: series mostly up to about 92 µM; nearly all actives have a fitted effect of over 50% in size
Sequence of Beta-2 adrenergic receptor (Homo sapiens) (P07550 whole entry, looked up): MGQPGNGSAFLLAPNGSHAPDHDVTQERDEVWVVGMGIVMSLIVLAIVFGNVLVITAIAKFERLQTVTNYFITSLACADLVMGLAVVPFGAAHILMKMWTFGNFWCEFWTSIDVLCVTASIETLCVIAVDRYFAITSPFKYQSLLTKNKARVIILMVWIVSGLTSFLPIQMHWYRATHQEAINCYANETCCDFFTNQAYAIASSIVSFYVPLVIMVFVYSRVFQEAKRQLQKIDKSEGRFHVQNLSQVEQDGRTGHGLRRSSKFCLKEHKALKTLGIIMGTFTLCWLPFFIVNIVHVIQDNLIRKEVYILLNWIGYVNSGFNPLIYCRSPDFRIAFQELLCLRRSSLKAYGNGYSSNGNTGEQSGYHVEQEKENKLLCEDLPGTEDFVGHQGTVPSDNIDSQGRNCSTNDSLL
Outline: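 Cells (CHO, stable ADRB2 overexpression) incubated 18-20hr at 37C; compounds added from DMSO; agonist mix (1nM isoproterenol, 100uM IBMX, 25uM Ro-20-1724) added; 0.5hr RT; d2-cAMP and anti-cAMP-cryptate added; 1hr RT; 665/615 nm read.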

[13] = target: 5-hydroxytryptamine receptor 2A (Homo sapiens) (UniProt P28223); experiment: 5-hydroxytryptamine receptor 2A (HTR2A) small molecule antagonists, cell-based qHTS assay (AID 1963586); further: nearly all actives have a fitted effect of over 45% in size
Sequence of 5-hydroxytryptamine receptor 2A (Homo sapiens) (P28223 whole entry, looked up): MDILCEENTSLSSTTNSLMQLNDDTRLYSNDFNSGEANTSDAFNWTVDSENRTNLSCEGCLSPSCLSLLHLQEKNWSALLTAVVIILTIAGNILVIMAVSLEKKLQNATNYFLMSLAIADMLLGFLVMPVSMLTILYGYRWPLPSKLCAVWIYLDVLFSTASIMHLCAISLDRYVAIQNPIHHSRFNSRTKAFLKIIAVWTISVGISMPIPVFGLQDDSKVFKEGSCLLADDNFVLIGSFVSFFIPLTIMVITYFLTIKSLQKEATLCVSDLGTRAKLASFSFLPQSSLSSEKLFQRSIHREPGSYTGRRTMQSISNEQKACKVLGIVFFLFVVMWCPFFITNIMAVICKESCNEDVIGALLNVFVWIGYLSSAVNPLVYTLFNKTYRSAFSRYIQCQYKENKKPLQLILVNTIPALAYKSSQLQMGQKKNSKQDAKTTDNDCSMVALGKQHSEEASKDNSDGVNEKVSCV
Outline: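 Antagonist-mode intracellular calcium assay: DOI (4 nM) added after 5 min compound pre-incubation at room temperature to dye-loaded HTR2A-CHO cells. Fluorescence followed for 3 min, sampled every second.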

[14] = target: 5-hydroxytryptamine receptor 2A (Homo sapiens) (UniProt P28223); experiment: 5-hydroxytryptamine receptor 2A (HTR2A) small molecule agonists, cell-based qHTS assay (AID 1963587); further: nearly all actives have a fitted effect of over 30% in size
Outline: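 CHO cells stably expressing human HTR2A, plated 18 h, loaded with calcium dye 1 h at 37 C. Agonist mode: compounds added and intracellular calcium fluorescence recorded kinetically for 2 min at 1 sec intervals.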

[15] = target: Muscarinic acetylcholine receptor M1 (Homo sapiens) (UniProt P11229); experiment: Cholinergic receptor muscarinic 1 (CHRM1) small molecule antagonists, cell-based qHTS assay (AID 1963588); further: nearly all actives have a fitted effect of over 40% in size; further: potency means the concentration at half of the fitted maximal effect
Sequence of Muscarinic acetylcholine receptor M1 (Homo sapiens) (P11229 whole entry, looked up): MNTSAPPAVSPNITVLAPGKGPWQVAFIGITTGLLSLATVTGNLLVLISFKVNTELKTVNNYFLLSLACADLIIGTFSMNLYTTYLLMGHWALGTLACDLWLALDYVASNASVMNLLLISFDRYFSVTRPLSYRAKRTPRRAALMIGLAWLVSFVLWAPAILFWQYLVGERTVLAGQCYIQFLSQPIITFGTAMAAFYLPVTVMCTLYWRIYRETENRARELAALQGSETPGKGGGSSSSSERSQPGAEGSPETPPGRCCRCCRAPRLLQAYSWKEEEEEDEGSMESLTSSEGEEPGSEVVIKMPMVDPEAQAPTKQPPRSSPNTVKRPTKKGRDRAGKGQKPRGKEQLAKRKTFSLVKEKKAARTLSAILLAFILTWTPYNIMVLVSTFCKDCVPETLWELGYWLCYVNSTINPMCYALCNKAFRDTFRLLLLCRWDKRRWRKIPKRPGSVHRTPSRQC
Outline: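 CHRM1-CHO calcium-flux assay, antagonist mode. Cells were seeded 18 h, dye-loaded 1 h at 37 C and given compound for 5 min at RT, then acetylcholine was added at 50nM. FDSS fluorescence was read 3 min; 15 concentrations, three runs.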

[16] = target: Muscarinic acetylcholine receptor M1 (Homo sapiens) (UniProt P11229); experiment: Cholinergic receptor muscarinic 1 (CHRM1) small molecule agonists, cell-based qHTS assay (AID 1963589); further: nearly all actives have a fitted effect of over 35% in size
Outline: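 Measures agonist-induced intracellular calcium rise. Stable human CHRM1 CHO line, 1 h dye load at 37 C, compounds from DMSO, kinetic fluorescence read.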

[17] = target: D(2) dopamine receptor (Homo sapiens) (UniProt P14416); experiment: Dopamine D2 receptor (DRD2) small molecule agonists, cell-based qHTS assay (AID 1963594); further: nearly all actives have a fitted effect of over 35% in size
Sequence of D(2) dopamine receptor (Homo sapiens) (P14416 whole entry, looked up): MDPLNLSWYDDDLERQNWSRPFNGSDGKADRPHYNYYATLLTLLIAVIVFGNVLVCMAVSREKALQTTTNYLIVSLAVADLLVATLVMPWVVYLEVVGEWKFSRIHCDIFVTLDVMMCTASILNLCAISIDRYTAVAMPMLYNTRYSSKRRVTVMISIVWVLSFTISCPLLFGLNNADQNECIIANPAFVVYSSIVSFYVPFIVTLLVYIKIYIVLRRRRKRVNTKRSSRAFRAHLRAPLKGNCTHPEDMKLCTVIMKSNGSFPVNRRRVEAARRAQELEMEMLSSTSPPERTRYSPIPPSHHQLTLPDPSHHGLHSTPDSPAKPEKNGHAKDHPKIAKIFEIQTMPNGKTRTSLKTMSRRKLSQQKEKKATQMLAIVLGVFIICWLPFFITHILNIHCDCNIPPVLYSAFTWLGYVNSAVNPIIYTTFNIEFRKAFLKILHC
Outline: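 HEK293 cells stably expressing human DRD2, pre-treated with PDE inhibitor Ro20-1724 (0.1 mM final) and compound 10 min at room temperature, then stimulated with NKH477 (200nM […]) for 30 min. cAMP read by HTRF (665/620 nm).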

[18] = target: D(2) dopamine receptor (Homo sapiens) (UniProt P14416); experiment: Dopamine D2 receptor (DRD2) small molecule antagonists, cell-based qHTS assay (AID 1963595; active means well fitted inhibition curve with a large enough effect in the signal ratio in the repeat runs, with a control signal flat; the % refers to the signal ratio; further: potency means the concentration at half of the fitted maximal effect)
Outline: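 HTRF cAMP read-out at 665 and 620 nm emission (340 nm excitation). Antagonist mode: compounds were tested against 12 nM quinpirole in DRD2-HEK293 cells, with 200 nM NKH477 raising cAMP and 0.1 mM Ro20-1724 blocking its breakdown.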

[19] = cAMP Responsive Elements (CRE) small molecule antagonists, cell-based qHTS assay (AID 1963591; active means well fitted inhibition curve with a large enough effect in the signal ratio in the repeat runs, not every such curve was filed as active; the % refers to the signal ratio)
Outline: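 HEK293T cells carrying a CRE-driven beta-lactamase reporter receive compound and NKH477 (0.25 uM final) for 3 h. Fluorescence from LiveBLAzer B/G FRET substrate is read after 2 h at room temperature.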

[20] = p53 small molecule agonists, cell-based qHTS assay: qHTS cell viability counter screen (AID 1963581); further: nearly all actives have a fitted effect of over 45% in size
Outline: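 Following 5 h attachment, HCT-116 p53RE-bla cells took up compound for 16 h at 37 C; the reporter was read with B/G FRET substrate (2 h RT), and viability then via CellTiter-Glo ATP luminescence.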

| SMILES | Potency [1] | Potency [2] | Potency [3] | outcome [4] | outcome [5] | Potency [6] | Potency [7] | Potency [8] | Potency [9] | Potency [10] | Potency [11] | Potency [12] | Potency [13] | Potency [14] | Potency [15] | Potency [16] | Potency [17] | Potency [18] | Potency [19] | Potency [20] |
| --- | --- | --- | --- | --- | --- | --- | --- | --- | --- | --- | --- | --- | --- | --- | --- | --- | --- | --- | --- | --- |
| NC(N)=NC(=O)Cc1c(Cl)cccc1Cl | inactive | inactive | inactive | inactive | inactive | inactive | inactive | inactive | inactive | inactive | inactive | inactive | – | – | – | – | – | – | – | – |
| ICCc1ccccc1 | inactive | 67.2 µM (active) | inactive | inactive | inactive | inactive | inactive | 28.3 µM (active) | inactive | – | inactive | inactive | inactive | inactive | inactive | inactive | inactive | inactive | – | – |
| C/C=C(\C)C(=O)OCCC(C)CCC=C(C)C (stereo unspecified) | inactive | inactive | inactive | inactive | inactive | inactive | inactive | inactive | inactive | – | – | inactive | inactive | inactive | inactive | inactive | inactive | inactive | inactive | – |
| CN(C)c1ccc(CCO)cc1 | inactive | 27.1 µM (active) | inactive | inactive | inactive | inactive | inactive | inactive | inactive | inactive | – | inactive | – | inactive | – | inactive | inactive | inactive | inactive | – |
| CC1=CCC(=C(C)C)CC1 | inactive | inactive | inactive | inactive | inactive | inactive | inactive | inactive | – | inactive | inactive | inactive | inactive | inactive | inactive | inactive | inactive | inactive | inactive | inactive |
| COc1cc(-c2ccc(N=C=O)c(OC)c2)ccc1N=C=O | inactive | inactive | inactive | inactive | inactive | inactive | inactive | inactive | – | inactive | inactive | inactive | inactive | inactive | inactive | inactive | inactive | inactive | inactive | inactive |
| O=C(O)c1cc(N=Nc2ccc([N+](=O)[O-])cc2)ccc1O | 26.8 µM (active) | inactive | inactive | inactive | inactive | inactive | inactive | inactive | inactive | – | – | inactive | inactive | inactive | inactive | – | – | inactive | – | – |
| Cc1cc(S(=O)(=O)O)ccc1N=Nc1c(O)ccc2ccccc12 | 43.3 µM (active) | inactive | inactive | inactive | inactive | inactive | inactive | inactive | inactive | – | inactive | – | inactive | – | inactive | – | inactive | inactive | inactive | – |
| CCCCCCCCCCCCc1ccc(O)cc1 | 27.3 µM (active) | inactive | inactive | inactive | inactive | inactive | inactive | inactive | 40.8 µM (active) | – | – | inactive | inactive | inactive | – | – | inactive | 61.1 µM (active) | – | – |
| CC1=C(/C=C/C(C)=C\C=C\C(C)=C\C(=O)O)C(C)(C)CCC1 | inactive | 54.5 µM (active) | inactive | inactive | inactive | inactive | inactive | inactive | inactive | – | – | inactive | – | – | – | – | inactive | inactive | – | – |
| C/C=C(/C(=C/C)c1ccc(O)cc1)c1ccc(O)cc1 | 15 µM (active) | inactive | inactive | inactive | inactive | inactive | inactive | inactive | inactive | – | – | inactive | – | – | 2.9 µM (active) | inactive | inactive | inactive | inactive | – |
| O[C@@H](COc1cccc2ncccc12)CN1CCN(C2c3ccccc3[C@@H]3[C@H](c4ccccc42)C3(F)F)CC1 (stereo partly specified) | inactive | inactive | inactive | inactive | inactive | inactive | inactive | inactive | inactive | – | – | inactive | – | inactive | 3.65 µM (active) | inactive | inactive | inactive | – | – |
| CC(C)Oc1ccccc1O | inactive | inactive | inactive | inactive | inactive | inactive | inactive | inactive | inactive | – | inactive | inactive | – | inactive | inactive | inactive | – | inactive | inactive | – |
| CC(C)Cc1nccs1 | inactive | inactive | inactive | inactive | inactive | inactive | inactive | inactive | inactive | – | – | inactive | – | inactive | inactive | inactive | inactive | inactive | inactive | – |
| COCCC(=O)OC | inactive | 68.6 µM (active) | inactive | inactive | inactive | inactive | inactive | inactive | – | inactive | inactive | inactive | inactive | inactive | inactive | inactive | inactive | inactive | inactive | inactive |
